Data on 39 molecules can be found in PubChem BioAssay (EPA / NIEHS).

Assay [1] can be described thus: ACEA_AR_agonist_AUC_viability: ACEA Biosciences xCELLigence Real-Time Cell Analysis on Androgen Receptor Agonism for Viability (AID 2283775).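 As to AC50: viability read 80 hours after compound addition.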 The procedure, abridged:
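Viability endpoint from xCELLigence impedance in 22Rv1 prostate cells at 80 h. Eight-point series, 100 uM maximum final.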

Assay [2] can be described thus: ACEA_AR_antagonist_AUC_viability: ACEA Biosciences xCELLigence Real-Time Cell Analysis on Androgen Receptor Antagonism for Viability (AID 2283776).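 Also: 22Rv1 human prostate cancer cells growing on impedance electrode plates; area under impedance growth curve at 80 h after dosing as viability; hits lower the growth signal relative to DMSO meaning cytotoxicity.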 In a few lines: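 22Rv1 prostate cells, continuous dosing up to 100 uM final (0.5% DMSO max), duplicate plates. Growth measured by impedance; AUC at 80 h, loss of signal vs DMSO.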
The target in assay [3] is Luciferin 4-monooxygenase (Photinus pyralis) (UniProt P08659). Nature of the assay: CCTE_Simmons_QuantiLum_inhib_2: CCTE's Firefly Luciferase Inhibition Assay, Simmons Lab (AID 2283767). The procedure, abridged: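 Cell-free QuantiLum luciferase, 5 ng/well; compounds 5 nM–87.5 uM final, 8 conc, 0.5% DMSO; 30 min, 37C, dark. Detection reagent (150 uM D-luciferin, 147 uM dATP, CoA, DTT, pH 7.8 final) injected per well, kinetic luminescence. Triplicate biological replicates.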

Assay [4] in a line: ACEA_ER_AUC_viability: ACEA Biosciences xCELLigence Real-Time Cell Analysis on Estrogen Receptor Agonism for Viability (AID 2283782).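 Also: hit means loss of impedance signal meaning reduced cell growth or viability.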 In a few lines: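 Viability endpoint: reduced impedance area under the curve relative to DMSO, recorded by real-time electrode sensing over ~80 h of continuous exposure. Duplicate plates of T47D in hormone-depleted medium; eight concentrations, 1:4 dilutions, 100 uM maximum.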

Assay [5] concerns the target AR (gene 367) (UniProt P10275). In words: ACEA_AR_agonist_80hr: ACEA Biosciences xCELLigence Real-Time Cell Analysis on Androgen Receptor Agonism for Proliferation (AID 2283783).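 Also: hits increase impedance growth signal above DMSO baseline.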 The procedure, abridged: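 Eight concentrations, 1:4 serial dilution from a 100 uM final top, in biological duplicate. Impedance-based real-time growth of 22Rv1 cells after overnight baseline, recorded hourly and read at 80 hours. Controls: testosterone, MG132, assay media.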

Assay [6] concerns the target AR (gene 367) (UniProt P10275). In words: ACEA_AR_antagonist_80hr: ACEA Biosciences xCELLigence Real-Time Cell Analysis on Androgen Receptor Antagonism for Proliferation (AID 2283787).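 Also: 22Rv1 human prostate cancer cells with growth followed by electrical impedance; hits lower the impedance growth signal relative to DMSO.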 In a few lines: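 Impedance-based real-time growth of 22Rv1 prostate cells, read 80 h after dosing. Eight concentrations, 1:4 series, top 100 uM final (0.5% DMSO), n = 2; signal decrease scored against DMSO.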

A short description of assay [7]: STM_H9_NormalizedViability: Cytotoxicity Assessment at 120 hours in the Stemina devTOX quickPredict H9 human embryonic stem cell (hESC)-based Assay (AID 2283784). The procedure, abridged: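 CellTiter-Fluor RFU, background-subtracted, expressed relative to 0.1% DMSO neutral control by plate. Pluripotent H9 cells; treatment with daily re-dosing. Plates carried 1uM methotrexate (positive) and 5 nM methotrexate (negative) references.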

Inconclusive results are not listed. The source made the active and inactive calls. The calls were made as follows: active = hit-call score of the fitted dose curve at least 0.9, where 1 is the maximum; inconclusive = response in the unintended direction; inactive = score below 0.9.

Chain of Luciferin 4-monooxygenase (Photinus pyralis) (P08659 whole entry, looked up): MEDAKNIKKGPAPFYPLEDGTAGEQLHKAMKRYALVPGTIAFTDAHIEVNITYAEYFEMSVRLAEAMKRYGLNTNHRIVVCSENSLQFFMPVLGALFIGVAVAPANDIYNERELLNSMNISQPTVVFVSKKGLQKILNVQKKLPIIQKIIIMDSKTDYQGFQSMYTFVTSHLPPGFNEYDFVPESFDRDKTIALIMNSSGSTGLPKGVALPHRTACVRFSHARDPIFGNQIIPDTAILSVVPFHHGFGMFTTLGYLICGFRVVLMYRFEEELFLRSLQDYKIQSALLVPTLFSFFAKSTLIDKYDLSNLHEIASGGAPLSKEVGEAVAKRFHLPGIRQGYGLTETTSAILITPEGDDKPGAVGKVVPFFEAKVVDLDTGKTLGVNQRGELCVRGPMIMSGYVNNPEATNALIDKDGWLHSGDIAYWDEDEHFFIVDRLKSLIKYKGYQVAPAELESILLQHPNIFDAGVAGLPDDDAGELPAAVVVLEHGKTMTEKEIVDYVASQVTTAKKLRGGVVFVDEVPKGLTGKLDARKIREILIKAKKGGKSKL
Chain of AR (gene 367) (P10275 whole entry, looked up): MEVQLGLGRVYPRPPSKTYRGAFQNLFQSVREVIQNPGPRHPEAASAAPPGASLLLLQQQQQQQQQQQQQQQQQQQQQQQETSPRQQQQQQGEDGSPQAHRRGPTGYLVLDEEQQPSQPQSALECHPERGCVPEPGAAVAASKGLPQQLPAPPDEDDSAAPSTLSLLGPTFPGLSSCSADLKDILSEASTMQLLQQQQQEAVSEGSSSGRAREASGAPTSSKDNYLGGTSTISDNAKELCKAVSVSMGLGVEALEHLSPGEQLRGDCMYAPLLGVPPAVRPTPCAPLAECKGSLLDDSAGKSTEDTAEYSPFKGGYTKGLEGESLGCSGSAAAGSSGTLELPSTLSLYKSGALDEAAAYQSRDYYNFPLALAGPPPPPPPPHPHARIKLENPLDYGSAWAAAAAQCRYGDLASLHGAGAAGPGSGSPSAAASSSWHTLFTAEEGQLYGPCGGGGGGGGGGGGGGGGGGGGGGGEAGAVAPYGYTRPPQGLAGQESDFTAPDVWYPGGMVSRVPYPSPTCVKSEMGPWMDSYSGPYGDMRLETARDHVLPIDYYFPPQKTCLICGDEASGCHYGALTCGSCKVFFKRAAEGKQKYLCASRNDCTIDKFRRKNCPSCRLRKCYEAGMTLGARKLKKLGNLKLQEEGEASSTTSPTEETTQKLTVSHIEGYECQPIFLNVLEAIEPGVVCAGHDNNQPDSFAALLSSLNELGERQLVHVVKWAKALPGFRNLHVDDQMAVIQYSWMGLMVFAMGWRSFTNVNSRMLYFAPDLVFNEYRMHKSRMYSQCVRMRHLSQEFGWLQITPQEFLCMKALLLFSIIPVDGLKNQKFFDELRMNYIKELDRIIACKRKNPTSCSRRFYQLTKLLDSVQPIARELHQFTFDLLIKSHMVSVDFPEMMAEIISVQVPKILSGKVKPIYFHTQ

On to `O=[N+]([O-])c1ccc(Cl)c(Cl)c1`, for which the call in assay [1] and in assay [2] was inactive.

On to `CCOP(=S)(Oc1ccc([N+](=O)[O-])cc1)c1ccccc1` (stereo not given), for which the molecule was classed as inactive in assay [3]. The half-maximal activity concentration (AC50) in assay [1] was 50 µM (active); in assay [2] it was 14.9 µM (active).

For the molecule `CCOP(=S)(OCC)SCSCC`, the molecule was classed as inactive in assay [3] and in assay [2]. The AC50 in assay [1] is 83.4 µM (active).

`ClC(Cl)c1ccccc1`: the outcome in assay [1] and in assay [2] was inactive.

As for `Nc1cc2c3c(c1)C(c1ccccc1)=N[C@@H](NC(=O)c1cccnc1)C(=O)N3CC2`, the result in assay [3], in assay [1], in assay [2] and in assay [4] was inactive.

In the case of `c1ccc(OP(Oc2ccccc2)Oc2ccccc2)cc1`, the molecule was classed as inactive in assay [3].

For the molecule `CCCCc1ccc(O)cc1`, the result in assay [3] and in assay [1] was inactive. Further, the results for the AC50 in assay [2] and in assay [4] were 8.13 µM (active) and 82.5 µM (active), respectively.

Regarding `Cc1ccc([N+](=O)[O-])cc1C`, the call in assay [1], in assay [2] and in assay [4] was inactive.

With `CCCCC(CC)COC(=O)c1c(Br)c(Br)c(Br)c(Br)c1C(=O)OCC(CC)CCCC` (stereo not given), the call in assay [2] was inactive.

Turning to `Cc1ccc(C(=O)Cl)cc1`, the outcome in assay [4] was inactive.

Consider `c1nc[nH]n1`, for which the outcome in assay [2] was inactive.

Turning to `ClC1=C(Cl)C2(Cl)C3C(Cl)C(Cl)CC3C1(Cl)C2(Cl)Cl` (stereo not given), the AC50 is 11.9 µM (active) in assay [1], 13.6 µM (active) in assay [2], 91.7 µM (active) in assay [4] and 5.06 µM (active) with AR (gene 367) [6]. Moreover, in the assay with AR (gene 367) [5], the outcome was inactive.

On to `Nc1ccc(Sc2ccc(N)cc2)cc1`, for which the molecule was classed as inactive in assay [4].

For `Oc1ccc(I)cc1`, the AC50 in assay [4] was 73.7 µM (active).

`CC(Cl)(Cl)C(=O)O`: the result in assay [2] was inactive.

With `CC1=C(C(=O)Nc2ccccc2)S(=O)(=O)CCO1`, the AC50 in assay [4] is 28.6 µM (active).

For the molecule `CCNc1nc(Cl)nc(NC(C)(C)C)n1`, the molecule was classed as inactive (in assay [1]; in assay [2]; with AR (gene 367) [5]; with AR (gene 367) [6]).

As to `CCOC(=O)c1ccccc1C(=O)OCC`, the call in assay [2], in assay [4] and in assay [7] was inactive.

Take `O=C(O)CF`: the call in assay [1], in assay [2] and in assay [4] was inactive.

For the molecule `c1cc2c3c(cccc3c1)CC2`, the result (in assay [1]; in assay [2]; with AR (gene 367) [5]; in the assay with AR (gene 367) [6]) was inactive.

On to `O=P(OCC(Br)CBr)(OCC(Br)CBr)OCC(Br)CBr` (stereo not given), for which, in assay [1], the concentration at half-maximal activity (AC50) is 23.3 µM (active). The result (in assay [2]; in assay [4]; in the assay with AR (gene 367) [5]; in the assay with AR (gene 367) [6]) was inactive.

For `CCCCN(CCCC)N=O`, the call in assay [1], in assay [2] and in assay [4] was inactive.

With `CC(Cc1ccc(OCC(=O)O)cc1)NCC(O)c1csc(C(F)(F)F)n1` (stereo not given), the result in assay [1], in assay [2] and in assay [4] was inactive.

Turning to `CC(C)(C)N(NC(=O)c1ccc(Cl)cc1)C(=O)c1ccccc1`, the outcome (in assay [1]; in assay [2]; with AR (gene 367) [6]) was inactive.

As for `COC(N)=O`, the call in assay [2] and in assay [4] was inactive.

As for `CN(C)C(=O)Cl`, the call in assay [2] was inactive.

Consider `CSC(C)(C)C=NO`, for which the molecule was called inactive in assay [1], in assay [2] and in assay [4].

For the molecule `COCCOCCO`, the call in assay [2] and in assay [4] was inactive.

Consider `N#C/C=C/c1ccccc1`, for which the AC50 in assay [4] is 50 µM (active).

Turning to `CCN(CC)c1ccccc1`, the molecule was classed as inactive (in assay [2]; in the assay with AR (gene 367) [5]; with AR (gene 367) [6]).

Turning to `OCC(F)(F)OC(F)(F)C(F)(F)OC(F)(F)C(F)(F)OC(F)(F)CO`, in assay [4], the AC50 was 137 µM (active).

In the case of `C=CC(=O)OCC(F)(F)C(F)F`, the molecule was classed as inactive in assay [4].

Regarding `CO/N=C(/C(=O)OC)c1ccccc1COc1ccccc1C`, the result (in assay [1]; in assay [2]; in the assay with AR (gene 367) [6]) was inactive.

Regarding `FC(F)(F)c1ccc(Cl)cc1`, the call in assay [2] was inactive.

Turning to `CCCCN(CCCC)SN(C)C(=O)Oc1cccc2c1OC(C)(C)C2`, the AC50 was 57.4 µM (active) in assay [1], 49.2 µM (active) in assay [2] and 79.2 µM (active) in assay [4].

As to `CCCCOCC1CO1` (stereo not given), the call in assay [1], in assay [2] and in assay [4] was inactive.

As for `O=C(CBr)OCc1ccccc1`, the result in assay [1] and in assay [4] was inactive.

Consider `CC1(C)CN=C(NN=C(/C=C/c2ccc(C(F)(F)F)cc2)/C=C/c2ccc(C(F)(F)F)cc2)NC1`, for which the AC50 in assay [1] was 12.6 µM (active); in assay [2], 11.1 µM (active); in assay [4], 2.02 µM (active); with AR (gene 367) [6], 12.3 µM (active).

Take `CCCN(CCC)c1c([N+](=O)[O-])cc(C(C)C)cc1[N+](=O)[O-]`: the half-maximal activity concentration (AC50) in assay [1] was 45.2 µM (active); in assay [2] it was 58.7 µM (active); in assay [4], 87.3 µM (active).
